# Counter-ions that a name gives are not always drawn.
# Tests used:
# [1] = system: Vero E6 infected with SARS-CoV-2; assay: morphology score (similarity to uninfected cells); higher = more like uninfected cells; settings: 24 h
# [2] = system: Vero E6 infected with SARS-CoV-2; assay: SARS-CoV-2 infection rate relative to infected DMSO; higher = more infection, active = 60 or less; settings: 24 h
SMILES,morphology score [1],SARS-CoV-2 infection rate [2]
Cc1cn(C[C@H](N)C(=O)O)c(=O)n(Cc2ccsc2C(=O)O)c1=O (10 µM),-0.0699,96.5% (inactive)
CN(C)C(=O)Oc1cc(OC(=O)N(C)C)cc(C(O)CNC(C)(C)C)c1 (stereo not given) [bambuterol] (10 µM),-0.145,114% (inactive)
O=c1[nH]c2ccc(Cl)cc2c(N[C@@H]2CN3CCC2CC3)c1-c1nc2ccccc2[nH]1 (10 µM),-0.162,110% (inactive)
Cc1ccc(NC(=O)C(C)C)cc1C1CCN(Cc2ccc(Oc3ccc(F)c(F)c3)cc2)CC1 (0.833333 µM),0.375,90.5% (inactive)
CCOC(=O)[C@@H](N)Cc1ccc(-c2cc(O[C@H](c3ccc(Cl)cc3-n3ccc(C)n3)C(F)(F)F)nc(N)n2)cc1 [telotristat-ethyl] (10 µM),0.343,95.5% (inactive)
O[C@H]1CC[C@H](Nc2nc(-c3ccccc3)nc3[nH]ccc23)CC1 (10 µM),0.409,93% (inactive)
CN(C)Cc1cccc(N/C(=C2\C(=O)Nc3cc(C(N)=O)ccc32)c2ccccc2)c1 (10 µM),-0.132,120% (inactive)
O=C(c1ccc(Cl)o1)N1CC2CNCC2C1 (stereo not given) (10 µM),0.187,105% (inactive)
CC(C(=O)O)c1ccc2c(c1)Cc1ccccc1-2 (stereo not given) [cicloprofen] (10 µM),-0.0564,100% (inactive)
COc1ccc(S(=O)(=O)N2CCCN(S(=O)(=O)c3ccc(OC)c(OC)c3)CC2)cc1OC (10 µM),0.209,106% (inactive)
O=C1NS(=O)(=O)c2ccccc21 [saccharin] (10 µM),-0.085,106% (inactive)
CC(C)C[C@H](NC(=O)[C@@H](Cc1c[nH]c2ccccc12)NC(=O)[C@H](Cc1ccc(O)cc1)NC(=O)[C@H](CO)NC(=O)[C@H](Cc1c[nH]c2ccccc12)NC(=O)[C@H](Cc1c[nH]cn1)NC(=O)[C@@H]1CCC(=O)N1)C(=O)N[C@@H](CCCNC(=N)N)C(=O)N1CCC[C@H]1C(=O)NCC(N)=O [triptorelin] (10 µM),-0.0195,110% (inactive)
NCC(=O)Nc1ccc(-n2nc(C(F)(F)F)cc2-c2ccc3c(ccc4ccccc43)c2)cc1 (0.833333 µM),-0.089,99.5% (inactive)
O=c1ccc2cc(O[C@@H]3O[C@H](CO)[C@@H](O)[C@H](O)[C@H]3O)c(O)cc2o1 [esculin] (10 µM),0.15,111% (inactive)
O=c1c(-c2ccccc2)c1-c1ccccc1 [diphencyprone] (10 µM),-0.0547,100% (inactive)
N#CCC(=O)c1ccccc1 (10 µM),0.0172,112% (inactive)
CC(C)NC[C@@H](O)COc1ccccc1-n1cccc1 (racemic) [isamoltane] (10 µM),-0.204,114% (inactive)
"OCCCCO [1,4-butanediol] (10 µM)",0.0223,105% (inactive)
Nc1nc(N)c2nc(-c3cccc(O)c3)cnc2n1 (10 µM),0.242,101% (inactive)
CCCCCCCCCCCCCCCC(=O)C(F)(F)F (10 µM),0.158,97% (inactive)

SMILES,morphology score [1],SARS-CoV-2 infection rate [2]
C[C@H](NC(=O)c1sccc1OCc1ccc(Cl)cc1)c1ccccc1 (10 µM),0.0842,94.5% (inactive)
CNC(=O)Oc1ccccc1OC(C)C [propoxur] (10 µM),-0.276,118% (inactive)
CN(C)CCc1c[nH]c2ccc(C[C@H]3COC(=O)N3)cc12 [zolmitriptan] (10 µM),0.127,92.5% (inactive)
CNC[C@H](O)c1ccc(O)c(O)c1 [epinephrine] (10 µM),0.0378,104% (inactive)
CC(=O)O[C@]1(C(C)=O)CC[C@H]2[C@@H]3CCC4=CC(=O)CCC4=C3[C@@H](c3ccc(N(C)C)cc3)C[C@@]21C [Ulipristal acetate] (10 µM),0.286,104% (inactive)
C[C@H](N[C@@H](CCc1ccccc1)C(=O)O)C(=O)N1CCC[C@H]1C(=O)O [enalaprilat] (10 µM),-0.0398,107% (inactive)
Clc1ccc(Cn2c(CN3CCCC3)nc3ccccc32)cc1 [clemizole] (10 µM),0.153,103% (inactive)
CCCCCCCC/C=C\CCCCCCCC(=O)NCc1ccc(O)c(OC)c1 [olvanil] (10 µM),0.22,96% (inactive)
CN(C)CCC=C1c2ccccc2CCc2ccccc21 [amitriptyline] (10 µM),0.0472,100% (inactive)
C[C@@H]1C/C=C/C=C/C=C/C=C/[C@H](O[C@@H]2O[C@H](C)[C@@H](O)[C@H](N)[C@@H]2O)C[C@@H]2O[C@](O)(C[C@@H](O)C[C@H]3O[C@@H]3/C=C/C(=O)O1)C[C@H](O)[C@H]2C(=O)O [natamycin] (10 µM),0.0781,108% (inactive)
CCCNCC(O)COc1ccccc1C(=O)CCc1ccccc1 (stereo not given) [propafenone] (0.833333 µM),-0.109,110% (inactive)
COc1ccc(-c2cnc3c(-c4cccc5ncccc45)cnn3c2)cc1 (10 µM),0.294,100% (inactive)
Nc1nc(F)nc2c1ncn2[C@@H]1O[C@H](CO)[C@@H](O)[C@@H]1O [fludarabine] (10 µM),-0.0436,107% (inactive)
COC(F)(F)C(Cl)Cl [methoxyflurane] (10 µM),0.106,100% (inactive)
COc1ccc(C[C@H]2NC[C@H](O)[C@H]2OC(C)=O)cc1 [anisomycin] (0.833333 µM),0.045,102% (inactive)
CCN(CC)CCCCNc1ncc2cc(-c3cc(OC)cc(OC)c3)c(NC(=O)NC(C)(C)C)nc2n1 (0.833333 µM),0.13,107% (inactive)
[O-][n+]1cccc(CO)c1 [mepiroxol] (10 µM),-0.0187,109% (inactive)
Cc1nc2ccccc2n1Cc1ccc(Cl)cc1 [chlormidazole] (10 µM),-0.099,118% (inactive)
CCNC(=O)CC[C@H](N)C(=O)O [L-theanine] (10 µM),0.0421,102% (inactive)
NS(=O)(=O)c1cc2c(cc1Cl)N=C(CSCc1ccccc1)NS2(=O)=O [benzthiazide] (10 µM),-0.187,116% (inactive)

SMILES,morphology score [1],SARS-CoV-2 infection rate [2]
CN(C)CCOc1ccc(/C(=C(/CCCl)c2ccccc2)c2ccccc2)cc1 [Toremifene citrate] (10 µM),0.422,77% (inactive)
Cc1cc(C)c(CNC(=O)c2cc(-c3ccc(CN4CCOCC4)cc3)cc3c2cnn3C2CCCC2)c(=O)[nH]1 (10 µM),-0.13,110% (inactive)
CNC(=O)c1cccc2cc(Oc3ccnc4cc(OCC5(N)CC5)c(OC)cc34)ccc12 [lucitanib] (10 µM),0.0362,104% (inactive)
c1coc(CNc2ncnc3[nH]cnc23)c1 [kinetin] (10 µM),0.0735,104% (inactive)
CNCCC=C1c2ccccc2C=Cc2ccccc21 [norcyclobenzaprine] (10 µM),0.314,81% (inactive)
CC1(C)[C@H](C(=O)O)N2C(=O)C[C@H]2S1(=O)=O [sulbactam] (10 µM),0.0596,113% (inactive)
CCCCc1nc(C)c(CC(=S)N(C)C)c(=O)n1Cc1ccc(-c2ccccc2-c2nnn[nH]2)cc1 [fimasartan] (10 µM),0.0951,112% (inactive)
Oc1ccc([C@@H]2Oc3ccc(O)cc3[C@@H]3CCC[C@@H]32)cc1 [erteberel] (10 µM),0.0963,113% (inactive)
NC[C@@](O)(c1ccc(Cl)cc1)c1ccc(-c2cn[nH]c2)cc1 (10 µM),0.174,108% (inactive)
CN[C@@H](C)C(=O)N[C@H](C(=O)N1CCC[C@H]1c1nc(C(=O)c2ccc(F)cc2)cs1)C1CCCCC1 (10 µM),0.403,87% (inactive)
CC(C)Oc1ccc(-c2nn([C@@H](C)c3oc4ccc(F)cc4c(=O)c3-c3cccc(F)c3)c3ncnc(N)c23)cc1F (10 µM),0.0291,106% (inactive)
CC(C)[C@@H](C(=O)Nc1nccs1)c1ccc(Cl)cc1 (10 µM),0.0344,98.5% (inactive)
CC/C(=C(\c1ccc(O)cc1)c1ccc(OCCN(C)C)cc1)c1ccccc1 [afimoxifene] (10 µM),0.801,27.5% (active)
Cc1[nH]c2ccccc2c1CCNCc1ccc(/C=C/C(=O)NO)cc1 [panobinostat] (0.833333 µM),-0.0995,105% (inactive)
O=C(c1ccc(OCCCc2c[nH]cn2)cc1)C1CC1 [ciproxifan] (10 µM),0.181,95.5% (inactive)
Cc1cc(OCc2nc(-c3ccccc3Cl)cs2)ccc1OCC(=O)O [GPR120-modulator-1] (10 µM),-0.0706,100% (inactive)
COc1ccc(/C=C/C(=O)/C=C(O)/C=C/c2ccc(OC)c(OC)c2)cc1OC (10 µM),0.335,80.5% (inactive)
Clc1ccccc1CN1CCc2sccc2C1 [ticlopidine] (10 µM),0.199,92.5% (inactive)
CC(C)C[C@@H](N)C(=O)N[C@H]1C(=O)N[C@@H](CC(N)=O)C(=O)N[C@H]2C(=O)N[C@H]3C(=O)N[C@H](C(=O)N[C@H](C(=O)O)c4cc(O)cc(O)c4-c4cc3ccc4O)[C@H](O)c3ccc(c(Cl)c3)Oc3cc2cc(c3O[C@@H]2O[C@H](CO)[C@@H](O)[C@H](O)[C@H]2O[C@H]2C[C@](C)(N)[C@H](O)[C@H](C)O2)Oc2ccc(cc2Cl)[C@H]1O [norvancomycin] (10 µM),0.00559,100% (inactive)
CC(C)(C)c1cc(/C=C(\C#N)C(N)=S)cc(C(C)(C)C)c1O [tyrphostin-AG-879] (0.833333 µM),0.166,102% (inactive)

# Source: the supplement of paper PMC13380429
